Growth data for 39 compounds are collected here from PubChem BioAssay (NCI).

The panel holds about 83,000 compounds, 20% with a hit somewhere; the sample as a whole holds those more often.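 Activity criterion: percent growth below 10, measured after cells in 96-well plates were exposed to a single compound concentration for 48 hours.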 Activity calls are given as the source filed them.

One assay concerns TK-10 renal. Put plainly: NCI-60 one-dose screen, 48 h (100 = growth as untreated, 0 = no growth, -100 = all killed). Conditions: 10 µM.
`CN(C)CCN(Cc1ccccc1)c1ccc2ccccc2n1`: the growth is 93.1% (inactive).
Regarding `CCN(CC)CCOc1cccc2c1C(=O)c1cccc(OCCN(CC)CC)c1C2=O`, the growth was 47.4% (inactive).
Same read-out and setting: next, `O=C(NCCCNS(=O)(=O)c1ccc(Cl)cc1)Nc1ccc(-n2cc(-c3ccncc3)c(-c3ccc(Cl)c(O)c3)n2)cc1`: 62.5% (inactive); `C1CN(CC2CCC(CN3CCOCC3)O2)CCO1` (stereo not drawn): 95.8% (inactive).
Take `NC(N)=N/N=C(\c1ccccc1)C(O)c1ccccc1` (stereo not drawn): the growth is 94.2% (inactive).
The same measure, in the same setting: next, `N#CC1=C(N)Oc2cc(N)ccc2C1c1cccnc1` (stereo not drawn): 119% (inactive); `CCOC(=O)c1cc(C(=O)c2cc(OC)cc(OC)c2)n2nc(C)ccc12`: 65% (inactive); `COc1cc(C)ccc1Oc1nc(Nc2ccc(N3CCOCC3)cc2)ncc1NC(=O)Nc1cc(C(F)(F)F)cc(C(F)(F)F)c1`: 51.1% (inactive).
The same measure, in the same setting: next, `CCN(CC)CC(=O)N(CC)c1ccc(C)c(Cl)c1`: 93.6% (inactive); `O=C(CC(CC(=O)c1ccccc1)c1ccccc1O)c1ccccc1`: 98.6% (inactive).
For the compound `C=C(C)[C@@H]1CC[C@]2(COCCC#N)CC[C@]3(C)[C@H](CC[C@@H]4[C@@]5(C)Cc6c([nH]c7ccccc67)C(C)(C)[C@@H]5CC[C@]43C)[C@@H]12`, the growth is 100% (inactive).
Still for that read-out and setting: next, `Fc1ccc2[nH]cc(-c3nc(-c4ccsc4)cs3)c2c1`: 133% (inactive); `COc1cc(-c2nn(-c3cccc(NC(=O)CCN4CCN(Cc5ccccc5)CC4)c3)cc2-c2ccncc2)ccc1Cl`: 26.1% (inactive).
Take `Cc1cc(=O)n2nnc3cc(Cl)c(Cl)cc3n12`: the growth is 102% (inactive).
As for `O=C(/C=C/C=C/c1c(C2CC2)nc2ccccc2c1-c1ccc(F)cc1)c1cccs1`, the growth is 22.4% (inactive).
On the same count and under the same terms, as for `CC(=O)[C@H]1CC[C@]2(C)[C@@H]1CC[C@@H]1[C@@]3(C)CC(CCC#N)(CCC#N)C(=O)C(C)(C)[C@@H]3CC[C@]12C`, the figure is 104% (inactive).
`CCNCC(=O)Nc1ccc(C(=O)OCC)cc1`: the growth was 86.2% (inactive).
`S=C(NCc1ccccc1)NCc1ccccc1`: the growth is 83.2% (inactive).
Same read-out and setting: as for `NNC(=O)Oc1c(Cl)cc(Cl)cc1[N+](=O)[O-]`, the figure is 94.1% (inactive).
The same measure, in the same setting: next, `CN1CCN(CCC(=O)Nc2cccc(-n3cc(-c4ccncc4)c(-c4ccc(Cl)c(O)c4)n3)c2)CC1`: 103% (inactive); `O=S(=O)(O)c1cccc(Nc2ccc3ccccc3c2)c1`: 115% (inactive).
As to `CCN(CC)CCOc1ccc2c(c1O)C(=O)c1ccccc1C2=O`, the growth was 78% (inactive).
Still for that read-out and setting: as for `S=C(SSC(=S)N(c1ccccc1)c1ccccc1)N(c1ccccc1)c1ccccc1`, the figure is 95.3% (inactive).
Regarding `CN1CCN(CC(=O)Nc2cccc(-n3cc(-c4ccncc4)c(-c4ccc(Cl)c(O)c4)n3)c2)CC1`, the growth is 103% (inactive).

The test system of another assay is ACHN renal. The description is as above. As to conditions: 10 µM.
On to `CCc1ccc(-c2ccc(-n3nc(C)c4c(N)nc(Cc5ccccc5)nc43)cc2)cc1`, for which the growth is 35.5% (inactive).
Turning to `O=C(Nc1ccc(F)cc1)c1cc2ccccc2cc1O`, the growth is 80.8% (inactive).
The same measure, in the same setting: next, `Nc1nccc(OCCO)n1`: 108% (inactive); `O=C(CCCCNC(=O)c1nc(-c2ccccc2)n(-c2ccccc2)n1)NO`: 102% (inactive).
Still for that read-out and setting: as for `COc1cc(-c2nn(-c3ccc(NC(=O)NCCNS(=O)(=O)c4ccc(F)cc4)cc3)cc2-c2ccncc2)ccc1Cl`, the figure is 23.7% (inactive); as for `O=C(Nc1ccc2c(O)cc(S(=O)(=O)O)cc2c1)c1ccc([N+](=O)[O-])cc1`, 107% (inactive); as for `COC(=O)C1(O)NC(=C(C#N)C#N)C(C#N)=C1C(=O)c1ccc(OC)c(OC)c1` (stereo not drawn), 108% (inactive).
For the compound `C=CCn1c(SCC(=O)Nc2ccc(C(=O)/C=C/c3ccc(OC)cc3)cc2)nnc1-c1ccc(OC)c(OC)c1`, the growth is 94.9% (inactive).
The same measure, in the same setting: as for `COc1cc(NC(=O)Nc2cnc(Nc3ccc(N4CCOCC4)cc3)nc2Oc2cccc(OC)c2)cc(OC)c1`, the figure is 32.8% (inactive).
Same read-out and setting: next, `O=C(CCl)Nc1ccc(Cc2ccc(NC(=O)CCl)cc2)cc1`: -20.1% (active); `Cc1nn(-c2ccc(-c3ccc(OC(F)(F)F)cc3)cc2)c2nc(Cc3ccccc3)nc(N)c12`: 16.7% (inactive); `O=C(Nc1nc(-c2ccccc2)nc2c1sc(=S)n2-c1ccccc1)C(F)(F)F`: 91.3% (inactive).
Regarding `S=c1cnc2ccccc2[nH]1`, the growth was 101% (inactive).
On the same count and under the same terms, as for `O=C(CSc1nnc(-c2ccc(Cl)cc2)o1)Nc1ccc(C(=O)/C=C/c2ccc(Cl)cc2)cc1`, the figure is 114% (inactive); as for `CN(C)CCN(Cc1ccccc1)c1ccc2ccccc2n1`, 95.8% (inactive).
In the case of `CCN(CC)CCOc1cccc2c1C(=O)c1cccc(OCCN(CC)CC)c1C2=O`, the growth was 17.7% (inactive).
Still for that read-out and setting: as for `O=C(NCCCNS(=O)(=O)c1ccc(Cl)cc1)Nc1ccc(-n2cc(-c3ccncc3)c(-c3ccc(Cl)c(O)c3)n2)cc1`, the figure is 26.4% (inactive).
With `C1CN(CC2CCC(CN3CCOCC3)O2)CCO1` (stereo not drawn), the growth is 38.9% (inactive).
Consider `NC(N)=N/N=C(\c1ccccc1)C(O)c1ccccc1` (stereo not drawn), for which the growth is 109% (inactive).
Regarding `N#CC1=C(N)Oc2cc(N)ccc2C1c1cccnc1` (stereo not drawn), the growth is 96.7% (inactive).
Regarding `CCOC(=O)c1cc(C(=O)c2cc(OC)cc(OC)c2)n2nc(C)ccc12`, the growth is 60.5% (inactive).
On to `COc1cc(C)ccc1Oc1nc(Nc2ccc(N3CCOCC3)cc2)ncc1NC(=O)Nc1cc(C(F)(F)F)cc(C(F)(F)F)c1`, for which the growth was 24.4% (inactive).
Still for that read-out and setting: as for `COc1ccc(/C=C2\CCCC3C2=Nc2ccccc2NC3c2ccc(OC)cc2)cc1` (stereo not drawn), the figure is 113% (inactive); as for `CCN(CC)CC(=O)N(CC)c1ccc(C)c(Cl)c1`, 117% (inactive).
As for `O=C(CC(CC(=O)c1ccccc1)c1ccccc1O)c1ccccc1`, the growth is 99.3% (inactive).
Same read-out and setting: next, `C=C(C)[C@@H]1CC[C@]2(COCCC#N)CC[C@]3(C)[C@H](CC[C@@H]4[C@@]5(C)Cc6c([nH]c7ccccc67)C(C)(C)[C@@H]5CC[C@]43C)[C@@H]12`: 95.2% (inactive); `Fc1ccc2[nH]cc(-c3nc(-c4ccsc4)cs3)c2c1`: 93.6% (inactive); `COc1cc(-c2nn(-c3cccc(NC(=O)CCN4CCN(Cc5ccccc5)CC4)c3)cc2-c2ccncc2)ccc1Cl`: 24.1% (inactive).
On the same count and under the same terms, as for `Cc1cc(=O)n2nnc3cc(Cl)c(Cl)cc3n12`, the figure is 90.2% (inactive); as for `O=C(/C=C/C=C/c1c(C2CC2)nc2ccccc2c1-c1ccc(F)cc1)c1cccs1`, -42.6% (active).
On the same count and under the same terms, next, `CC(=O)[C@H]1CC[C@]2(C)[C@@H]1CC[C@@H]1[C@@]3(C)CC(CCC#N)(CCC#N)C(=O)C(C)(C)[C@@H]3CC[C@]12C`: 95.2% (inactive); `CCNCC(=O)Nc1ccc(C(=O)OCC)cc1`: 108% (inactive); `S=C(NCc1ccccc1)NCc1ccccc1`: 105% (inactive).
Consider `NNC(=O)Oc1c(Cl)cc(Cl)cc1[N+](=O)[O-]`, for which the growth was 106% (inactive).
On to `CN1CCN(CCC(=O)Nc2cccc(-n3cc(-c4ccncc4)c(-c4ccc(Cl)c(O)c4)n3)c2)CC1`, for which the growth was 45.5% (inactive).
Consider `O=S(=O)(O)c1cccc(Nc2ccc3ccccc3c2)c1`, for which the growth was 98% (inactive).
On the same count and under the same terms, as for `CCN(CC)CCOc1ccc2c(c1O)C(=O)c1ccccc1C2=O`, the figure is 56.9% (inactive); as for `S=C(SSC(=S)N(c1ccccc1)c1ccccc1)N(c1ccccc1)c1ccccc1`, 114% (inactive); as for `CN1CCN(CC(=O)Nc2cccc(-n3cc(-c4ccncc4)c(-c4ccc(Cl)c(O)c4)n3)c2)CC1`, 44.7% (inactive).
